Substitutions are numbered along the chain they refer to.

Data on 30 sequences can be found in PMC9838217, “Structure of SALL4 zinc finger domain reveals link between AT-rich DNA binding and Okihiro syndrome”.

What all share (test): HT-SELEX; high values mean tight binding
Holding throughout (conditions): protein: recombinant; vector His6-GST; dsDNA, one strand shown

In one test the target is T1, SALL4 ZFC4 WT (HT-SELEX) (Mus musculus, UniProt Q8BX22 870-940).
T1 sequence: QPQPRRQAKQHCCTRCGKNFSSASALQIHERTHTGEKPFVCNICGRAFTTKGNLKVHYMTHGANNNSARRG
Summed up: (§1)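 Binding signal is expressed as fold change in each canonical k-mer's read fraction over the initial random library. To obtain it, 1 µg of purified recombinant mouse SALL4 zinc finger cluster 4 (residues 870–940) was incubated for 10 min at room temperature with library DNA (1.5 µg first cycle, 200 ng later cycles) in 100 µl of 10 mM Tris–HCl pH 7.5, 50 mM NaCl, poly(dI-dC) and DTT. Ni2+ bead-captured complexes went through washing, PCR amplification and reselection for up to 6 cycles, in triplicate, before MiSeq sequencing and scanning for 6-mers.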

Test [1] concerns the target T2, SALL4 ZFC4 R900W (HT-SELEX) (Mus musculus, UniProt Q8BX22 870-940, R900W).
T2 sequence: T1 sequence with R31W
Summed up: as §1

Test [2] deals with T3, SALL4 ZFC4 G921D (HT-SELEX) (Mus musculus, UniProt Q8BX22 870-940, G921D).
T3 sequence: T1 sequence with G52D
Summed up: as §1

In the case of TCGAGA, the figures for the binding signal (with SALL4 ZFC4 WT (HT-SELEX); in test [1]; in test [2]) were 0.763 ± 0.0625 fold-change vs cycle 0, 0.863 ± 0.0493 fold-change vs cycle 0 and 0.945 ± 0.0348 fold-change vs cycle 0, respectively.

With AACGCT, the binding signal came to 0.549 ± 0.0698 fold-change vs cycle 0 with SALL4 ZFC4 WT (HT-SELEX), 0.603 ± 0.0229 fold-change vs cycle 0 in test [1] and 0.738 ± 0.0676 fold-change vs cycle 0 in test [2].

Regarding ACCAGC, the binding signal with SALL4 ZFC4 WT (HT-SELEX) was found to be 0.312 ± 0.0135 fold-change vs cycle 0; in test [1], 0.369 ± 0.00921 fold-change vs cycle 0; in test [2], 0.497 ± 0.0437 fold-change vs cycle 0.

As to AGTCGA, the binding signal with SALL4 ZFC4 WT (HT-SELEX) is 0.617 ± 0.0356 fold-change vs cycle 0; in test [1] it was 0.697 ± 0.0314 fold-change vs cycle 0; in test [2], 0.807 ± 0.0559 fold-change vs cycle 0.

On to GTCACA, for which the binding signal stood at 0.677 ± 0.0487 fold-change vs cycle 0 with SALL4 ZFC4 WT (HT-SELEX), 0.804 ± 0.0553 fold-change vs cycle 0 in test [1] and 0.861 ± 0.0406 fold-change vs cycle 0 in test [2].

AACGGA: the binding signal in the test with SALL4 ZFC4 WT (HT-SELEX) was found to be 0.714 ± 0.0406 fold-change vs cycle 0; in test [1] it was 0.846 ± 0.0545 fold-change vs cycle 0; in test [2] it was 0.859 ± 0.0492 fold-change vs cycle 0.

As to AGATTG, the binding signal worked out at 1.29 ± 0.0269 fold-change vs cycle 0 with SALL4 ZFC4 WT (HT-SELEX), 1.41 ± 0.0315 fold-change vs cycle 0 in test [1] and 1.38 ± 0.0773 fold-change vs cycle 0 in test [2].

For the sequence AGCACA, the binding signal was 0.64 ± 0.039 fold-change vs cycle 0 in the test with SALL4 ZFC4 WT (HT-SELEX), 0.77 ± 0.0406 fold-change vs cycle 0 in test [1] and 0.894 ± 0.0466 fold-change vs cycle 0 in test [2].

Take CTAGTA: the values for the binding signal (in the test with SALL4 ZFC4 WT (HT-SELEX); in test [1]; in test [2]) were 1.34 ± 0.0412 fold-change vs cycle 0, 1.54 ± 0.0865 fold-change vs cycle 0 and 1.39 ± 0.135 fold-change vs cycle 0, respectively.

AGCCAT: the binding signal worked out at 0.592 ± 0.0288 fold-change vs cycle 0 in the test with SALL4 ZFC4 WT (HT-SELEX), 0.664 ± 0.00758 fold-change vs cycle 0 in test [1] and 0.778 ± 0.0611 fold-change vs cycle 0 in test [2].

Regarding TCCGAA, the binding signal turned out to be 0.618 ± 0.0382 fold-change vs cycle 0 with SALL4 ZFC4 WT (HT-SELEX), 0.692 ± 0.0361 fold-change vs cycle 0 in test [1] and 0.791 ± 0.046 fold-change vs cycle 0 in test [2].

Take TAGATA: the binding signal with SALL4 ZFC4 WT (HT-SELEX) worked out at 2.23 ± 0.154 fold-change vs cycle 0; in test [1], 2.04 ± 0.12 fold-change vs cycle 0; in test [2], 1.84 ± 0.212 fold-change vs cycle 0.

For the sequence AATTTA, the values for the binding signal (with SALL4 ZFC4 WT (HT-SELEX); in test [1]; in test [2]) were 2.91 ± 0.251 fold-change vs cycle 0, 2.35 ± 0.145 fold-change vs cycle 0 and 2.04 ± 0.225 fold-change vs cycle 0, respectively.

Consider AAGCCT, for which the binding signal with SALL4 ZFC4 WT (HT-SELEX) turned out to be 0.633 ± 0.0294 fold-change vs cycle 0; in test [1] it was 0.72 ± 0.0269 fold-change vs cycle 0; in test [2], 0.848 ± 0.0353 fold-change vs cycle 0.

With GGAACC, the results for the binding signal (with SALL4 ZFC4 WT (HT-SELEX); in test [1]; in test [2]) were 0.444 ± 0.034 fold-change vs cycle 0, 0.539 ± 0.0289 fold-change vs cycle 0 and 0.622 ± 0.0467 fold-change vs cycle 0, respectively.

As for CTAATA, the binding signal in the test with SALL4 ZFC4 WT (HT-SELEX) came out at 2.24 ± 0.127 fold-change vs cycle 0; in test [1], 2.01 ± 0.099 fold-change vs cycle 0; in test [2] it was 1.81 ± 0.144 fold-change vs cycle 0.

For the sequence ATGCGA, the figures for the binding signal (with SALL4 ZFC4 WT (HT-SELEX); in test [1]; in test [2]) were 0.525 ± 0.0387 fold-change vs cycle 0, 0.556 ± 0.0155 fold-change vs cycle 0 and 0.689 ± 0.0646 fold-change vs cycle 0, respectively.

Turning to CAGGAG, the binding signal was 0.48 ± 0.0178 fold-change vs cycle 0 in the test with SALL4 ZFC4 WT (HT-SELEX), 0.596 ± 0.041 fold-change vs cycle 0 in test [1] and 0.676 ± 0.0293 fold-change vs cycle 0 in test [2].

As to ATAGGC, the binding signal in the test with SALL4 ZFC4 WT (HT-SELEX) was determined as 0.52 ± 0.0405 fold-change vs cycle 0; in test [1] it was 0.585 ± 0.0153 fold-change vs cycle 0; in test [2] it was 0.733 ± 0.0725 fold-change vs cycle 0.

For the sequence AAGTGA, the binding signal with SALL4 ZFC4 WT (HT-SELEX) stood at 1.34 ± 0.0271 fold-change vs cycle 0; in test [1], 1.52 ± 0.0501 fold-change vs cycle 0; in test [2] it was 1.42 ± 0.0562 fold-change vs cycle 0.

With ACACCT, the binding signal with SALL4 ZFC4 WT (HT-SELEX) was 0.834 ± 0.0401 fold-change vs cycle 0; in test [1], 0.949 ± 0.0347 fold-change vs cycle 0; in test [2] it was 0.979 ± 0.022 fold-change vs cycle 0.

Regarding AATCCG, the results for the binding signal (with SALL4 ZFC4 WT (HT-SELEX); in test [1]; in test [2]) were 0.616 ± 0.0217 fold-change vs cycle 0, 0.698 ± 0.0254 fold-change vs cycle 0 and 0.798 ± 0.0327 fold-change vs cycle 0, respectively.

Turning to AACTCG, the binding signal in the test with SALL4 ZFC4 WT (HT-SELEX) amounted to 0.7 ± 0.0308 fold-change vs cycle 0; in test [1], 0.798 ± 0.00905 fold-change vs cycle 0; in test [2], 0.871 ± 0.024 fold-change vs cycle 0.

With CAGCTC, the values for the binding signal (with SALL4 ZFC4 WT (HT-SELEX); in test [1]; in test [2]) were 0.332 ± 0.0301 fold-change vs cycle 0, 0.394 ± 0.00722 fold-change vs cycle 0 and 0.526 ± 0.0361 fold-change vs cycle 0, respectively.

For CGTTTC, the binding signal came out at 0.628 ± 0.029 fold-change vs cycle 0 with SALL4 ZFC4 WT (HT-SELEX), 0.738 ± 0.0101 fold-change vs cycle 0 in test [1] and 0.794 ± 0.021 fold-change vs cycle 0 in test [2].

On to AAAACC, for which the values for the binding signal (with SALL4 ZFC4 WT (HT-SELEX); in test [1]; in test [2]) were 0.956 ± 0.0539 fold-change vs cycle 0, 1.05 ± 0.0465 fold-change vs cycle 0 and 1.1 ± 0.0332 fold-change vs cycle 0, respectively.

In the case of TCGAAA, the binding signal with SALL4 ZFC4 WT (HT-SELEX) was 0.999 ± 0.0813 fold-change vs cycle 0; in test [1], 1.02 ± 0.0328 fold-change vs cycle 0; in test [2] it was 1.06 ± 0.0355 fold-change vs cycle 0.

Take AGCTTG: the binding signal with SALL4 ZFC4 WT (HT-SELEX) turned out to be 0.638 ± 0.0175 fold-change vs cycle 0; in test [1], 0.764 ± 0.0176 fold-change vs cycle 0; in test [2] it was 0.841 ± 0.049 fold-change vs cycle 0.

Regarding AACATC, the figures for the binding signal (with SALL4 ZFC4 WT (HT-SELEX); in test [1]; in test [2]) were 1.26 ± 0.068 fold-change vs cycle 0, 1.37 ± 0.098 fold-change vs cycle 0 and 1.34 ± 0.101 fold-change vs cycle 0, respectively.

Consider ACGGAA, for which the binding signal with SALL4 ZFC4 WT (HT-SELEX) is 0.706 ± 0.0319 fold-change vs cycle 0; in test [1], 0.803 ± 0.0284 fold-change vs cycle 0; in test [2] it was 0.868 ± 0.0441 fold-change vs cycle 0.
